# Shown are actives, neighbours in structure and some others; about 19% of the full set was active somewhere.
# HT1080-NT tox: kills 2HG-producing HT-1080-NT fibrosarcoma cells | HT-1080-NT fibrosarcoma viability, CellTiter-Glo ATP luminescence, 48 h | Potency, µM (titrated, usually from 46.1 µM), without a hit: top-dose activity, negative = less viability, usual class: cytotoxic | 360,000 compounds, 1.6% hits;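 further: NT is the 2HG producing partner of a matched IDH1 knockdown line; 0% = DMSO-treated cells and -100% = media-only wells without cells; nearly all actives have a fitted effect of over 55% in size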
#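 Luminescent CellTiter-Glo readout after 48 hours of compound exposure at 37 degrees C defined viability of HT-1080-NT cells. Activity was normalized to DMSO wells and cell-free media wells; concentration-response curves were fitted and assigned curve classes.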
# TDP1 cell CPT: growth inhibition of DT40 Tdp1-/-;hTDP1 cells with camptothecin (screen for TDP1 inhibitors). chicken DT40 Tdp1-/-;hTDP1 cells + 20 nM CPT, ATP luminescence, 48 h. 420,000 compounds, 12% hits. Potency, µM (series often up to 46.2 µM), for the others: at the top dose activity change, negative = growth inhibition, hits mostly inhibitors; further: nearly all actives have a fitted effect of over 55% in size
#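 Chicken DT40 Tdp1-/- cells complemented with human TDP1, 400 cells/well, exposed to compounds plus 20 nM camptothecin for at least 48 h at 37 C; viability read as ATP content by CellTiter-Glo luminescence.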
# TDP1 cell noCPT: qHTS for Inhibitors of human tyrosyl-DNA phosphodiesterase 1 (TDP1): qHTS in cells in absence of CPT | AID 686978, 2013 | 420,000 compounds, 15% hits | DT40 Tdp1-/- hTDP1 cells, no CPT, ATP luminescence, 48 h | Potency, µM (highest dose often 46.2 µM), for the others: at the highest dose activity change, negative = growth inhibition, actives largely listed as inhibitors; further: nearly all actives have a fitted effect of over 55% in size
#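 No-CPT arm: Tdp1-/-;hTDP1 DT40 cells (400/well) plus compounds, incubated ≥48 hr at 37 °C. Readout CellTiter-Glo luminescence.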
# HT1080 IDH1KD tx: toxicity to HT-1080 IDH1 knockdown cells (counter line); HT-1080 IDH1 knockdown viability, ATP luminescence, 48 h; Potency, µM (series often up to 46.1 µM), for inactives: at the highest dose activity, negative = toxicity, actives largely listed as cytotoxic; 360,000 compounds, 2% hits; AID 686971;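 further: 0% = DMSO wells and -100% = cell-free medium wells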
#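 Assay cells: HT-1080 with IDH1 knockdown, 750 per well, RPMI/5% FBS. Exposure: 48 h at 37 °C following 2 h pre-incubation. Read: CellTiter-Glo luminescence; fitted concentration-response, curve class assigned.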
# KB-3-1 cytotox: kills parental KB-3-1 adenocarcinoma cells | KB-3-1 viability, CellTiter-Glo ATP luminescence, 72 h | Potency, µM (top dose mostly 46.1 µM), actives largely listed as cytotoxic | 400,000 compounds, 1.4% hits | AID 1347075; further: nearly all actives have a fitted effect of over 60% in size
#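 KB-3-1 parental drug-naive adenocarcinoma cells in DMEM/10% FBS, incubated 72 h at 37 C with pin-transferred compounds across a concentration series. Viability by CellTiter-Glo luminescence; concentration-response curves fitted after normalization.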
# KB-V1 MDR tox: KB-V1 MDR subline cytotoxicity; KB-V1 MDR cells viability, CellTiter-Glo, 72 h; Potency, µM (highest dose often 46.1 µM), actives largely listed as cytotoxic; 400,000 compounds, 3.4% hits; further: nearly all actives have a fitted effect of over 60% in size
#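 qHTS viability screen in drug-selected KB-V1 MDR cells: 72 h compound treatment at 37 degrees C, ATP luminescence end point.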
# * = called active by the depositor; i = inactive; ? = inconclusive; nt = no result shown. The call rests on the fitted dose curve; in most records, active means well fitted curve in the direction sought with a large enough effect; inconclusive means small, poorly fitted or top-dose-only effect, or another doubt; inactive means no such curve, though single readings can be large; an effect the other way counts as inactive or inconclusive. Unless noted, on the % scale 0 is the no-effect control and ±100 the full control effect; potency means the concentration at half of the fitted maximal effect.
SMILES,HT1080-NT tox,TDP1 cell CPT,TDP1 cell noCPT,HT1080 IDH1KD tx,KB-3-1 cytotox,KB-V1 MDR tox
O=[N+]([O-])c1c(NCCCO)cc(SCc2ccco2)c2nonc12,-25%,15µM*,21µM*,?,i,i
COc1ccc(-c2noc(CCCC(=O)N3CCOCC3)n2)cc1,-4%,?,?,-5%,i,i
CC(C)(C)N1C(=O)c2ccc(C(=O)O)cc2C1=O,4%,-2%,-4%,-2%,i,?
CCCC[n+]1ccn(-c2nc3ccccc3nc2[N-]S(=O)(=O)c2ccc(Br)cc2)c1,25%,23%,-9%,12%,i,i
NC(=O)c1cc2ccccc2o/c1=N\NC(=O)c1ccc(F)cc1,1%,21µM*,8.2µM*,-1%,i,i
O=S(=O)(NCc1cc(-c2ccccc2Cl)no1)c1ccc(Cl)cc1,?,?,?,-7%,i,?
O=C(CCC(=O)N1CCN(c2ccc(Cl)c(Cl)c2)CC1)c1ccccc1,?,21µM*,18µM*,-5%,?,i
COc1cc(C(=O)NC(c2ccccc2Cl)c2cc(Cl)c3cccnc3c2O)cc(OC)c1OC (stereo unspecified),nt,13µM*,21µM*,nt,nt,nt
Cc1cccc(N2CCN(c3nc4ccc(Cl)cc4n4cnnc34)CC2)c1C,18%,21µM*,?,16%,i,i
COc1ccc(N2CCN(C(=O)CSc3nc4c(c(=O)n(C)c(=O)n4C)n3C(C)C)CC2)cc1,-4%,18µM*,?,7%,i,?
CCCNC(=O)c1ccc(N2CCC3(CC2)CC(c2cccc(Br)c2)=NO3)c(NC(=O)c2ccc(Br)cc2)c1,-14%,-15%,-16%,-1%,i,i
c1ccc(CNc2ncnc3sc4c(c23)CCCC4)nc1,-4%,16µM*,23µM*,-4%,i,8.2µM*
O=C(O)CCC(=O)C(=O)O,nt,14%,9%,nt,nt,nt
CCc1ccc2oc(C(=O)Nc3cc(C)ccc3C)cc(=O)c2c1,nt,-7%,-22%,nt,i,i
O=C(CSc1nc2nc3c(cc2c(=O)n1-c1ccccc1)CCCC3)Nc1cccc2ccccc12,-11%,-13%,?,1%,i,i
Cc1ccccc1CNC(=O)c1ccc(CSCc2ccccc2)cc1,-5%,?,21µM*,-3%,i,i
CC(=O)Nc1ccc(S(=O)(=O)NCc2ccc(C(=O)NC(C)c3ccccc3)cc2)cc1 (stereo unspecified),6%,-17%,-1%,0%,i,i
O=C(NCc1ccco1)c1ccc2c(c1)N(Cc1ccc(F)cc1)C(=O)c1ccccc1S2=O (stereo unspecified),nt,?,16µM*,nt,i,i
CCN(C(=O)c1cccc(S(=O)(=O)N(C)C)c1)C12CC3CC(CC(C3)C1)C2,-9%,13µM*,12µM*,-14%,?,?
CCN1C[C@@H]2[C@@H]3C(=O)N(C)C(=O)[C@@H]3[C@](CC)(C(=O)OC)N2C1=NCc1ccccc1,8%,13%,5%,8%,i,i
Cc1ccc(S(=O)(=O)NCC(=O)OCC(=O)N2CCN(C(=O)c3ccco3)CC2)cc1C,-10%,-4%,-13%,-1%,i,i
Cc1cc(C[n+]2ccccc2)c2nsnc2c1,?,?,22µM*,-23%,?,i
Cc1cccc(-n2ncc3c(NC4CCCCC4)ncnc32)c1,-16%,?,?,-14%,i,i
COc1cccc(CNc2nc3ccc(NC(C)=O)cc3s2)c1,0%,-9%,-12%,0%,i,i
COc1ccc(/C=N/n2c(-c3ccccc3)n[nH]c2=S)cc1,-3%,?,?,4%,i,i
SMILES,HT1080-NT tox,TDP1 cell CPT,TDP1 cell noCPT,HT1080 IDH1KD tx,KB-3-1 cytotox,KB-V1 MDR tox
CCc1ccc(/C=C(/C#N)c2nc(-c3ccc(C)cc3)cs2)cc1,nt,-17%,-14%,nt,i,?
Cc1cccc(C)c1-n1cccc1/C=C1\SC(=S)N(c2cccc(C(=O)O)c2)C1=O,-23%,?,-19%,?,i,i
O=c1[nH]c2ccccc2c2nc(-c3cccc(S(=O)(=O)N4CCCC4)c3)nn12,10%,?,16µM*,1%,i,i
COc1ccccc1NC(=O)Cc1nnc(SCC(=O)c2ccccc2)n1C,4%,2%,0%,10%,i,i
COc1cccc(NC(=O)CCC2CCN(C(=O)C(OC)c3ccccc3)CC2)c1 (stereo unspecified),1%,16µM*,21µM*,3%,i,?
CCOC(=O)C1CCN(CC(=O)Nc2cc(S(=O)(=O)N3CCOCC3)ccc2C)CC1,9%,13%,-20%,7%,i,?
O=C(CSc1ncn[nH]1)Nc1c(F)cc(F)cc1Br,14%,34%,0%,5%,i,i
COc1cc(CC(=O)C(=O)O)oc(=O)c1,-3%,3%,-6%,5%,i,?
COc1ccc(OC)c(/C=N/NC(=O)CCN2CCN(C(c3ccccc3)c3ccccc3)CC2)c1,?,?,16µM*,-28%,i,?
CCC(CC)C(=O)N(C)c1c(C)nc2c(OCc3ccc(F)c(F)c3)cccn12,-20%,?,21µM*,-15%,i,i
COc1ccc(S(=O)(=O)NCC(c2ccc(N(C)C)cc2)N2CCc3ccccc32)cc1 (stereo unspecified),nt,?,?,nt,i,i

# Assay outcomes: PubChem BioAssay, National Center for Advancing Translational Sciences (NCATS)
